# In PubChem BioAssay (Tox21):
# Inconclusive results are not listed. Entries that show only a call come without a potency. A number with no mark means an inactive call. Calls of active or inactive are those of the source. The call rests on the fitted dose curve; in most records, active means well fitted cell-killing curve with a large enough effect in the repeat runs; inconclusive means weak or mixed curves, or effect the other way; inactive means flat fitted curve, though single readings scatter.
# Test: cAMP Responsive Elements (CRE) small molecule antagonists, cell-based qHTS assay: qHTS cell viability counter screen (AID 2060913); further: nearly all actives have a fitted effect of over 40% in size
# Conditions: CRE-bla HEK293T viability, CellTiter-Glo luminescence, 5 h; series mostly up to 92.4 µM
# In short: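 Viability of NKH477-stimulated (0.25 uM final) CRE-bla HEK293T cells is measured by CellTiter-Glo luminescence following 3 hrs compound exposure at 37 C.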
Structure (SMILES),Potency,"viability change, negative = cytotoxic"
O=C(O)c1c2ccccc2cc2ccccc12,inactive,–
O=C(C1CCCCC1)N1CC(=O)N2CCCc3ccccc3C2C1 (centres undefined),inactive,–
C=CC(=C)CCC=C(C)C,inactive,–
O=C(c1ccccc1)C1CCC1,inactive,–
CCC(C)(C)c1cc(O)c(C(C)(C)CC)cc1O,inactive,–
C[C@@H]1CCC[C@H](C)N1CCCC(O)(c1ccccc1)c1ccccn1 (some centres undefined),inactive,–
C=Cc1ccc(S(=O)(=O)O)cc1,inactive,–
Cc1c(F)c(N2CCNC(C)C2)cc2c1c(=O)c(C(=O)O)cn2C1CC1 (centres undefined),inactive,–
OCCc1ccccc1,inactive,–
OCC(O)CN1CCN(c2ccccc2)CC1 (centres undefined),inactive,–
O=S(=O)(O)c1cc(O)c2ccc(Nc3ccccc3)cc2c1,inactive,–
CCCCC(CC)COC(=O)c1ccc(C(=O)OCC(CC)CCCC)cc1 (centres undefined),inactive,–
c1cc(N(CC2CO2)CC2CO2)ccc1OCC1CO1 (centres undefined),inactive,–
C1CCC(SSC2CCCCC2)CC1,inactive,–
Cc1ccc2c(c1)C(=O)c1ccccc1C2=O,inactive,–
CC(=O)c1ccc2ccc3ccccc3c2c1,inactive,–
O=CN1CCOCC1,inactive,–
OCC(O)CS (centres undefined),inactive,–
CCC(C)(C)C,inactive,–
O=Cc1ccccc1Cl,inactive,–

Structure (SMILES),Potency,"viability change, negative = cytotoxic"
N[C@@H](COP(=O)(O)O)C(=O)O,–,4.6% [at 18.9 µM]
CCOc1ccccc1C(N)=O,inactive,–
CCC(CN)=C(c1ccccc1)c1ccccc1,inactive,–
c1ccc([C@H]2CN3CCSC3=N2)cc1,inactive,–
CCOC(=O)c1cc(=O)c2c(OCC(COc3cccc4oc(C(=O)OCC)cc(=O)c34)OC(=O)[C@@H](N)CCCCN)cccc2o1,inactive,–
C=C(CC)C(=O)c1ccc(OCC(=O)O)c(Cl)c1Cl,inactive,–
O=C(O)c1ccc2cc(C(=O)O)ccc2c1,inactive,–
Cc1ccc(C=O)cc1C,inactive,–
CC(=O)Oc1ccc(C(c2ccc(OC(C)=O)cc2)c2ccccn2)cc1,inactive,–
CCCC(=O)OC/C=C(\C)CCC=C(C)C,inactive,–
Brc1ccccn1,inactive,–
CN(C)CCOC(c1ccccc1)c1ccccc1 (tested in a mixture with another compound),inactive,–
CC(C)(C)C(=O)OCOP(=O)(COCCn1cnc2c(N)ncnc21)OCOC(=O)C(C)(C)C,inactive,–
Cc1cc2nc3ccc(=[N+](C)C)cc-3sc2cc1N,inactive,–
CCC(=O)OCCC(C)CCC=C(C)C (centres undefined),inactive,–
Nc1nc(-c2ccccc2)cs1,inactive,–
CC(S)C(C)S (centres undefined),inactive,–
CC(C(=O)O)c1cccc(Oc2ccccc2)c1 (centres undefined),inactive,–
CCCCN(CCO)CCO,inactive,–
